Results reported in PubChem BioAssay (NCATS).
Where “and” joins values, the source holds several entries; their conditions need not be identical. Identical values can stand only once. Records with an inconclusive call do not appear. Entries that show only a call come without a potency. The source holds several records for some structures; these can differ, active in one and inactive in another. Calls of active or inactive are those of the source. Calls follow the shape of the dose curve; as a rule, active = well fitted inhibition curve with a large enough effect; inconclusive = small, poorly fitted or top-dose-only effect; inactive = flat fitted curve, though single readings scatter.

Biological target: Glutathione peroxidase 1 (Homo sapiens) (UniProt P07203)
Sequence (P07203 whole entry, looked up): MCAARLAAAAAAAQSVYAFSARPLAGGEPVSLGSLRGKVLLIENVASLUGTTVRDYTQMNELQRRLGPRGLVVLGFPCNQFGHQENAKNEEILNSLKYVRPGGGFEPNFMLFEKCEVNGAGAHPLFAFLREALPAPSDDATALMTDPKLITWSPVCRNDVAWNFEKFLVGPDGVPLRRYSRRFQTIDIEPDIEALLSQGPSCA
Assay: Primary qHTS Assay for Inhibitors of Recombinant Selenoprotein Glutathione Peroxidase 1 (GPX1) (AID 1845191); also: nearly all actives have a fitted effect of over 65% in size
Details: recombinant GPX1, GR-coupled NADPH fluorescence, 15 min; series mostly up to 48.8 µM; activity, negative = inhibition: at the top concentration
Method in brief: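 GR-coupled assay: compounds preincubated 30 min at room temperature with GPX1, then reaction started with CHP; final 10 nM GPX1, 1 mM GSH, 0.5 mM CHP, 0.5 mM NADPH, 100 nM GR, 0.01% BSA, pH 7.5 Tris buffer. NADPH fluorescence (340/450 nm) read at 0 and 15 min.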
Potency is read from the fitted curve at half-maximal effect.

SMILES	outcome	activity, negative = inhibition	Potency
CN1CC[C@@H](c2c(O)cc(O)c3c(=O)cc(-c4ccccc4Cl)oc23)[C@@H](O)C1	inactive		
CC(C)[C@H](C(=O)Nc1ccc(C(=O)NO)cc1)c1ccccc1	inactive		
Cc1ccc(-c2ncn(-c3ccc(Nc4nccc(-c5cccc(N6CCOCC6)c5)n4)cc3)n2)cn1		-11.9% (inactive)	
C=C1C(=CC=C2CCC[C@]3(C)[C@@H]([C@H](C)C=C[C@H](C)C(C)C)CC[C@@H]23)C[C@@H](O)C[C@@H]1O	inactive		
CN[C@H]1CCc2cc(OC)c(OC)c(OC)c2-c2ccc(OC)c(=O)cc21	inactive		
COc1cc2ncn(-c3cc(OCc4ccccc4C(F)(F)F)c(C(N)=O)s3)c2cc1OC	inactive		
C=CC(=O)Nc1cc2c(Nc3ccc(F)c(Cl)c3)ncnc2cc1C#CC(C)(C)N1CCN(C)CC1		-0.77% (inactive)	
C[C@@H]1CN(CC(=O)Nc2ccc3c(c2)Cc2cccc(-c4cc(=O)cc(N5CCOCC5)o4)c2S3)C[C@H](C)O1	inactive		
CC(C)c1ccc(Cn2ccc3c4c(N)nc(NC5CC5)nc4ccc32)cc1	inactive		
CC[C@H](CO)Nc1nc(NCc2ccccc2)c2ncn(C(C)C)c2n1		-5.49% (inactive)	
CN(c1ncccc1CNc1nc(Nc2ccc3c(c2)CC(=O)N3)ncc1C(F)(F)F)S(C)(=O)=O	inactive		
COCCn1c2c([n+](Cc3cnccn3)c1C)C(=O)c1ccccc1C2=O		-23.5% (inactive)	
C[C@@]12O[C@@H](C[C@]1(O)CO)n1c3ccccc3c3c4c(c5c6ccccc6n2c5c31)CNC4=O	inactive		
NC(=O)c1cccc2cn(-c3ccc([C@@H]4CCCNC4)cc3)nc12			18.3 µM (active) and 22.7 µM (active)
COc1ccc(CC2c3cc(OC)c(OC)cc3CC[N+]2(C)CCC(=O)OCCCCCOC(=O)CC[N+]2(C)CCc3cc(OC)c(OC)cc3C2Cc2ccc(OC)c(OC)c2)cc1OC (configuration not stated)			inactive
CC(=O)SC[C@@H](C)C(=O)N1CCC[C@H]1C(=O)N[C@@H](Cc1ccccc1)C(=O)O	inactive		
Cc1nc2ccc(CN(C)c3ccc(C(=O)N[C@@H](CCC(=O)O)C(=O)O)s3)cc2c(=O)[nH]1			25.5 µM (active) and inactive and 22.7 µM (active)
Cc1ccc(S(=O)(=O)Nc2cc(Cl)ccc2C(=O)Nc2nc(-c3ccccc3)cs2)cc1	inactive		
O=c1[nH]c(=O)n(C2CCCO2)cc1F (configuration not stated)		2.11% (inactive)	
O=C(CCCCCCNC(=O)c1cnc(N(c2ccccc2)c2ccccc2)nc1)NO			inactive
Cc1nc2cnc3ccc(C#Cc4cccnc4)cc3c2n1-c1ccc(C(C)(C)C#N)cc1	inactive		
C=CC(=O)Nc1cc2c(Nc3ccc(F)c(Cl)c3)ncnc2cc1OCCCN1CCOCC1	inactive		
CN(C)CCCN=c1c2ccccc2n(C)c2[nH]c(=O)n(C)c(=O)c12	inactive		
COc1cc(OC2CCN(C)CC2)ccc1Nc1ncc2c(n1)n(C1CCCC1)c(=O)n2C		-11.4% (inactive)	
Nc1ccccc1NC(=O)c1ccc(CNC(=O)OCc2cccnc2)cc1			inactive
COc1cc2c(cc1-c1c(C)noc1C)ncc1[nH]c(=O)n([C@H](C)c3ccccn3)c12			inactive
CN1CCN(c2ccc3nc(-c4c(N)c5c(F)cccc5[nH]c4=O)[nH]c3c2)CC1		4.18% (inactive)	
